Measurements from the supplement of paper PMC7530171.
± gives the standard deviation.

test system: THP-1 macrophages infected with Mycobacterium tuberculosis H37Rv; assay: intracellular M.tb growth inhibition relative to DMSO (0) and 4 uM bedaquiline (100); higher = stronger inhibition of intracellular bacterial growth; details: 10 µM; 4 days
Method: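 OICR kinase inhibitor library screened in duplicate at 10 uM against THP-1 macrophages (PMA-differentiated) infected with M. tuberculosis H37Rv-pTEC27 (tdTomato RFP), 4 days at 37 C. Rows with complete host cell loss (placeholder inhibition 0, cell loss 100) were removed.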

Structure (SMILES) | intracellular M.tb growth inhibition
COc1ccc2c(c1)/C(=C/c1cnc[nH]1)C(=O)N2 | -99.5 ± 38%
C/C(O)=C(\C#N)C(=O)Nc1cc(Br)ccc1Br | -33.5 ± 11%
Cn1cc(C2=C(c3cn(C4CCN(Cc5ccccn5)CC4)c4ccccc34)C(=O)NC2=O)c2ccccc21 [Enzastaurin] | -5.94 ± 8.4%
NC(=S)N/N=C/c1coc2ccccc2c1=O.[Cl][Cu][Cl] | 4.45 ± 6.8%
COC[C@H]1OC(=O)c2coc3c2[C@@]1(C)C1=C(C3=O)[C@@H]2CCC(=O)[C@@]2(C)C[C@H]1OC(C)=O [Wortmannin] | -159 ± 64%
CC(=O)c1c(O)c(C)c(O)c(Cc2c(O)c3c(c(C(=O)/C=C/c4ccccc4)c2O)OC(C)(C)C=C3)c1O [Rottlerin] | -0.827 ± 1.2%
O=C1NC(=O)c2c1c1c3ccccc3[nH]c1c1[nH]c3ccccc3c21 [Arcyriaflavin A] | -61.8 ± 87%
Cc1ccccc1-n1c(Cn2cnc3c(N)ncnc32)nc2cccc(C)c2c1=O | -13.6 ± 20%
N#C/C(=C\c1ccc(O)c(O)c1)C(N)=S | -46 ± 15%
